Values joined by “and” are separate entries in the source; they are usually repeats but may differ in a detail not shown here. Identical values can stand only once. Inconclusive results are not listed. A call without a number means that no potency is given here. More than one record can exist for a structure, and the calls need not agree. Active and inactive are the calls of the source. Calls come from the whole dose curve; as a rule, active = well fitted cell-killing curve with a large enough effect in the repeat runs; inconclusive = weak or mixed curves, or effect the other way; inactive = no such curve, though single readings can be large or run the other way.
Potency is the fitted concentration of half-maximal effect.

The experiment can be described thus: qHTS assay for identifying genotoxic compounds that show differential cytotoxicity against isogenic chicken DT40 cell lines with known DNA damage response pathways - wild type cell line (AID 743012). Note: nearly all actives have a fitted effect of over 60% in size. The conditions noted are these: DT40 wild type chicken cells viability, CellTiter-Glo, 40 h; series mostly up to 68.4 µM. An excerpt: U.S. Tox21 Program National Center for Advancing Translational Sciences [NCATS] NIH Chemical Genomics Center [NCGC] U.S. Environmental Protection Agency [EPA] National Institutes of Environmental Health Sciences [NIEHS] National Toxicology Program [NTP] U.S. Food and Drug Administration [FDA] Tox21 Assay Overview: DNA repair pathways play a critical role in cellular homeostasis by repairing DNA damage induced by endogenous processes and xenobiotics. Isogenic chicken DT40 cell lines deficient in different DNA repair pathways can be used to identify genotoxic compounds and aid in characterizing the nature of the DNA damage induced. Two DNA repair-deficient cell lines with disrupted genes, Rad54/Ku70 or Rev3, were used to screen the Tox21 10K compound library. Possible genotoxicity was based on the presence of a significant increase in cytotoxicity in one or more of the DNA repair-deficient cell lines compared to that observed in the parental DNA repair-proficient cell line. CellTiter Glo viability assay (Promega, Madison, WI) was used to measure cell viability in these cells after compound treatment. This assay includes the data from the wild type cell line.
Tox21 Assay Protocol Summary: 300 DT40 wild type cells in 5 uL/well were dispensed into white, solid-bottom 1536-well plates using a Multidrop Combi (ThermoFisher Scientific, Waltham, MA) dispenser. After the assay plates were incubated at 37 C/5% CO2 for approximately 0.5 hour, 23 nL of compounds dissolved in DMSO, positive controls or DMSO only was transferred into the assay plate by a pintool work station (Kalypsys, San Diego, CA). The assay plates were incubated at 37 C/5% CO2 for 40 hours. After 5 uL per well of CellTiter-Glo reagent was added into each well of the assay plates, the plates were incubated for 30 min at room temperature and the luminescence intensity of the plates was measured using a ViewLux (PerkinElmer, Shelton, CT) plate reader.
Turning to `CN1C(=O)CC(=O)N(c2ccccc2)c2cc(Cl)ccc21`, the Potency entry is “inactive”.

Take `CC1COC(Cn2cncn2)(c2ccc(Oc3ccc(Cl)cc3)cc2Cl)O1` (stereo not given): the Potency is 1.37 µM (active).

`CCOc1ccc2c3c1O[C@H]1[C@@H](O)C=C[C@H]4[C@@H](C2)N(C)CC[C@@]341`: the Potency result was “inactive”.

For the molecule `CCNC1(c2cccs2)CCCCC1=O` (stereo not given), the Potency result is “inactive”.

`Oc1cc[c]([Hg][Cl])cc1`: the Potency was 422 nM (active) and 596 nM (active).

As to `CN(C)CCCCCCN(C)C` (tested in a mixture with another compound), the Potency entry was “inactive”.

As for `COC1=CC=C2[C@H]3Cc4ccc(OC)c5c4[C@@]2(CCN3C)[C@H]1O5`, the Potency entry is “inactive”.

`C=CCN1CC[C@]23c4c5ccc(O)c4O[C@H]2[C@@H](O)C=C[C@H]3[C@H]1C5`: the Potency entry was “inactive”.

In the case of `CN[C@@]1(c2ccccc2Cl)CCCCC1=O`, the Potency entry is “inactive”.

As to `CC(=O)Oc1ccc2c3c1O[C@H]1[C@@H](OC(C)=O)C=C[C@H]4[C@@H](C2)N(C)CC[C@@]341`, the Potency entry was “inactive and 68.3 µM (active)”.

Turning to `CCC1(c2ccccc2)C(=O)NC(=O)N(C(=O)c2ccccc2)C1=O` (stereo not given), the Potency entry was “inactive”.

On to `CCCSc1cc(OC)c(CCN)cc1OC`, for which the Potency is 0.183 µM (active).

For the molecule `C[C@]12CC[C@H]3[C@@H](CCC4=C(O)C(=O)CC[C@@H]43)[C@@H]1CC[C@@H]2OC(=O)CCC1CCCC1`, the Potency entry was “inactive”.

Consider `CNC(C)C(O)c1ccc(O)cc1` (stereo not given), for which the Potency entry was “inactive”.

On to `COc1ccc2c3c1O[C@H]1C(=O)CC[C@H]4[C@@H](C2)N(C)CC[C@]314`, for which the Potency result is “inactive”.

Regarding `C[C@@H]1[C@@H]2Cc3ccc(O)cc3[C@@]1(C)CCN2CCc1ccccc1`, the Potency is 3.81 µM (active).

For `CCCC(C)(COC(N)=O)COC(=O)NC1CC1` (stereo not given), the Potency result is “inactive”.

Regarding `CN[C@@H]1C[C@@H](c2ccc(Cl)c(Cl)c2)c2ccccc21`, the Potency is 5.96 µM (active).

In the case of `CCC1(CC)C(=O)NC(=O)N(C)C1=O`, the Potency result is “inactive”.

Consider `CC1(C)S[C@@H]2[C@H](N)C(=O)N2[C@H]1C(=O)O`, for which the Potency entry is “inactive”.

With `COC(=O)[C@H]1[C@@H](OC(=O)c2ccccc2)C[C@@H]2CC[C@H]1N2C`, the Potency result is “inactive”.

Consider `COc1ccc(C(c2ccc(OC)cc2)C(Cl)(Cl)Cl)cc1`, for which the Potency is 19.2 µM (active).

Regarding `C[N+]1(C)CCCCC1COC(=O)C(O)(c1ccccc1)c1ccccc1` (stereo not given), the Potency result is “inactive”.

As for `O=C(O)/C=C/C(=O)O`, the Potency entry was “inactive”.

`C[C@]12C=CC(=O)C=C1CC[C@@H]1[C@@H]2CC[C@]2(C)OC(=O)CC[C@@H]12`: the Potency entry is “inactive”.

On to `C[N+]1([O-])[C@@H]2CC(OC(=O)[C@H](CO)c3ccccc3)C[C@H]1[C@@H]1O[C@@H]12` (stereo not given in full), for which the Potency result was “inactive”.

Take `CC(=O)[C@@]1(O)CC[C@H]2[C@@H]3CCC4=CC(=O)CC[C@]4(C)C3(F)[C@@H](O)C[C@@]21C` (stereo not given in full): the Potency result was “inactive”.

For `CN1[C@H]2CC[C@@H]1[C@@H](C(=O)O)[C@@H](OC(=O)c1ccccc1)C2`, the Potency result is “inactive”.

Turning to `C[C@H]1CC[C@]2(NC1)O[C@H]1C[C@H]3[C@@H]4CC[C@H]5C[C@@H](O[C@@H]6O[C@H](CO)[C@H](O[C@@H]7O[C@H](CO)[C@@H](O)[C@H](O[C@@H]8OC[C@@H](O)[C@H](O)[C@H]8O)[C@H]7O[C@@H]7O[C@H](CO)[C@@H](O)[C@H](O)[C@H]7O)[C@H](O)[C@H]6O)CC[C@]5(C)[C@H]4CC[C@]3(C)[C@H]1[C@@H]2C`, the Potency is 1.88 µM (active).

For `Cc1ccc(N(SC(F)(Cl)Cl)S(=O)(=O)N(C)C)cc1`, the Potency is 0.122 µM (active).

With `Cc1cc(C(C)(C)c2ccc(O)c(C)c2)ccc1O`, the Potency entry is “inactive”.

Regarding `CCCCNC(C)(C)[P+](=O)O`, the Potency result is “inactive”.

For the molecule `Nc1ccc([N+](=O)[O-])cc1`, the Potency was 13.7 µM (active).

For the molecule `CCN(CC)CCO[C@H]1CC[C@@]2(C)C(=CC[C@@H]3[C@@H]2CC[C@]2(C)C(=O)CC[C@@H]32)C1`, the Potency was 1.33 µM (active).

In the case of `CC(C)=CCN1CC[C@]2(C)c3cc(O)ccc3C[C@H]1[C@H]2C`, the Potency is 24.3 µM (active).

Consider `O=c1ccc2cc(O[C@@H]3O[C@H](CO)[C@@H](O)[C@H](O)[C@H]3O)c(O)cc2o1`, for which the Potency result is “inactive”.

Regarding `CC[N+](C)(CC)CCOC(=O)C(O)(c1ccccc1)c1ccccc1`, the Potency entry is “inactive”.

Take `CCCCCc1cc(O)c2c(c1)OC(C)(C)[C@@H]1CCC(C)=C[C@@H]21`: the Potency is 9.44 µM (active).

`C[C@H]1CC[C@]2(NC1)O[C@H]1C[C@H]3[C@@H]4CC[C@H]5C[C@@H](O)CC[C@]5(C)[C@H]4CC[C@]3(C)[C@H]1[C@@H]2C`: the Potency entry is “inactive”.

As for `CC(C)(O)[C@@H]1[C@H]2OC(=O)[C@@H]1[C@]1(O)C[C@H]3O[C@]34C(=O)O[C@H]2[C@]14C`, the Potency entry is “inactive”.

Source of the values: PubChem BioAssay (Tox21).
